Results: the supplement of paper PMC7380943

These molecules were tested on CLZ3 (HCA2 human fibroblast dual HR-NHEJ reporter) (assay: HR repair efficiency (tdTomato+ cells) relative to control (log10 fold); higher = more homologous recombination). Conditions: 5 µM; doxycycline 0.5 ug/mL.
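Note: compound given one day before doxycycline, which switches on I-SceI endonuclease expression to create double-strand breaks within the integrated reporter.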

Row | Structure (SMILES) | HR repair efficiency (log10)
1 | CC(C)=CCC12Oc3cc(O)ccc3C1(O)Oc1cc(O)c([C@H]3C=C(C)C[C@@H](c4ccc(O)cc4O)[C@@H]3C(=O)c3ccc(O)cc3O)c(O)c1C2=O (stereo partly drawn) [Sanggenon D] | -0.176
2 | COC(=O)C1=CO[C@@H](O[C@@H]2O[C@H](CO)[C@@H](O)[C@H](O)[C@H]2O)[C@H]2[C@@H]1[C@H](O)C[C@]2(C)O [Shanzhiside methylester] | 0.314
3 | C/C=C/C#CC#C[C@@H](O)[C@@H](/C=C/CCCO)O[C@@H]1O[C@H](CO)[C@@H](O)[C@H](O)[C@H]1O [Lobetyolin] | 0.131
4 | O=c1c(-c2ccc(O[C@@H]3O[C@H](CO)[C@@H](O)[C@H](O)[C@H]3O)cc2)coc2cc(O)cc(O)c12 [Sophoricoside] | 0.0013
5 | COc1ccc(/C=C/c2cc(O)cc(O[C@@H]3O[C@H](CO)[C@@H](O)[C@H](O)[C@H]3O)c2)cc1 [Desoxyrhaponticin] | 0.245
6 | OCC1=C[C@@H](O)[C@]2(O[C@@H]3O[C@H](CO)[C@@H](O)[C@H](O)[C@H]3O)C=CO[C@@H](O[C@@H]3O[C@H](CO)[C@@H](O)[C@H](O)[C@H]3O)[C@H]12 [Melittoside] | 0.096
7 | CC1(C)[C@@H](O)CC[C@]2(C)[C@H]3CC=C4[C@@H]5C[C@@]6(C)C[C@H](OC6=O)[C@]5(C)CC[C@@]4(C)[C@]3(C)CC[C@@H]12 [Wilforlide A] | 0.00171
8 | C[C@@H]1O[C@@H](Oc2c(-c3ccc(O)c(O)c3)oc3cc(O)cc(O)c3c2=O)[C@H](O)[C@H](O)[C@H]1O [Quercitrin] | 0.0282
